# Data as given in PubChem BioAssay AID2314 (National Center for Advancing Translational Sciences (NCATS), 2010).
# About 37,000 (12%) of roughly 300,000 compounds were called active. Cut-off read from the data, not from the text of the source: active = max response mostly above about 13% (no sharp cut-off); inactive = mostly below about 14%. The list comes from a sample in which actives are over-represented; it also holds similar structures and randomly drawn compounds.
# Assay: Cycloheximide Counterscreen for Small Molecule Inhibitors of Shiga Toxin; note: read at 38.3 µM for the half of the compounds with a filed dose; 0% is about no effect
# Conditions: cell reporter, cycloheximide protein synthesis inhibition counterscreen; active compounds read high
row,SMILES,max response
1,COc1ccc(C(=O)NCCn2nc(C)cc2C)cc1OC1CCN(C(C)=O)CC1,1.36% (inactive)
2,Cc1cccc(C)c1NC(=O)COC(=O)c1ccccc1O,-0.421% (inactive)
3,Cc1ccc(CNC(=O)CCS(=O)(=O)c2ccc3c(c2)CC(C)N3C(=O)C2CC2)o1 (configuration not stated),22.1% (active)
4,Cc1ccccc1NC(=S)NNC(=O)c1cccc(Br)c1,17.3% (active)
5,Cc1cccc(NC(=O)C2CCCN(C(=O)Nc3ccc(F)cc3)C2)c1C (configuration not stated),-3.65% (inactive)
6,Cc1c(C(=O)NC(C)C2CC3CCC2C3)cccc1[N+](=O)[O-] (configuration not stated),-3.79% (inactive)
7,CC(c1ccccc1)(c1ccccc1)c1ccncc1,-5.73% (inactive)
8,O=S(=O)(Nc1ccc(Cl)cn1)c1cnc(Cl)c(Br)c1,-1.38% (inactive)
9,COC(C(=O)Nc1ccc(C(C)=O)cc1)c1ccccc1 (configuration not stated),-2.94% (inactive)
10,Cc1cc(C)cc(NC(=O)C2CCCN(S(=O)(=O)c3ccc4[nH]c(=O)ccc4c3)C2)c1 (configuration not stated),1.72% (inactive)
11,Cc1ccccc1Cn1c2ccccc2c2cnn(CC(=O)NCc3ccco3)c(=O)c21,1.52% (inactive)
12,CCCS(=O)(=O)N1CCN=C1SCc1cccc(F)c1,-1.71% (inactive)
13,COc1cc2c(cc1OC)C(C(=O)NCc1ccco1)C1c3ccccc3CCN1C2=O (configuration not stated),-2.13% (inactive)
14,O=C(O)c1cccc(N=NN2CCCCCC2)c1,69.7% (active)
15,Cc1ccc2c(c1)C(c1ccccc1)N(C(=O)c1ccc(S(=O)(=O)N3CCOCC3)cc1)CC(=O)N2 (configuration not stated),-1.59% (inactive)
16,N#Cc1cccc(NC(=O)COC(=O)c2ccccc2C(=O)c2ccc(Cl)c([N+](=O)[O-])c2)c1,3.74% (inactive)
17,Oc1ccc(/C=N/Nc2nc(-c3ccccc3F)nc3ccccc23)c(O)c1,15.1% (active)
18,COc1ccc(Cn2c(=O)sc3ccccc32)cc1OC,-0.76% (inactive)
19,Cc1cc(C)c(C(=O)CSc2nc(C)cc(=O)[nH]2)c(C)c1,6.02% (inactive)
20,Fc1ccc(CNc2nc3ccccc3n3nnnc23)cc1,13.3% (active)
21,O=C(Nc1nc2ccc([N+](=O)[O-])cc2s1)c1ccc(S(=O)(=O)N2CCCc3ccccc32)cc1,-2.29% (inactive)
22,COCc1ccc(CN2CCC(Oc3ccc(C(=O)NCc4ccccn4)cc3)CC2)o1,17.2% (inactive)
23,O=C(O)CCS(=O)(=O)c1ccc(-c2ccccc2)cc1,-1.33% (inactive)
24,CC1=C/C(=N\S(=O)(=O)c2ccccc2)C(C(C)C)=CC1=O,-2.83% (inactive)

row,SMILES,max response
1,CCOC(=O)C1CCCN(CCSc2ccc(C)cc2)C1 (configuration not stated),0.771% (inactive)
2,O=C(Nc1cc2ccccc2oc1=O)C1CCCCC1,34.2% (active)
3,Cc1cc(C)c2nc(SCCC#N)nc(C)c2c1,1.85% (inactive)
4,O=C1c2ccccc2C(=O)N1CCc1nn[nH]n1,-3.78% (inactive)
5,CCOC(=O)CSc1nnc(CNc2ccc(F)cc2)o1,-0.571% (inactive)
6,CS(=O)(=O)c1ccc2nc(NC(=O)c3ccc(Cl)nc3)sc2c1,39.4% (active)
7,Cc1cc2oc(=O)cc(CN(C)Cc3ccc(OC(F)F)cc3)c2cc1Cl,-1.16% (inactive)
8,Cc1ccc(/C=N/NC(=O)CNC(=O)COc2ccccc2)o1,-7.97% (inactive)
9,O=C(CN1CCN(c2ccc(Cl)cc2)CC1)N1CCCC1,6.76% (inactive)
10,Cc1ccc(Nc2cc(C)nc3c(C)ccc([N+](=O)[O-])c23)cc1,0.487% (inactive)
11,CCC(C)(C)C1CCC(=NNC(=O)c2ccc(Br)o2)CC1 (configuration not stated),44.3% (active)
12,COCCCNC(=S)N(CCN(C)C)Cc1cc2cc3c(cc2[nH]c1=O)OCCO3,6.79% (inactive)
13,CC(C)Cn1c(N2CCN(C(=O)/C=C/c3ccccc3)CC2)nc2ccccc21,3.07% (inactive)
14,Cc1ccccc1C(=O)N1CCC(C(=O)Oc2ccc(C#N)cc2)CC1,-2.38% (inactive)
15,O=C(NCc1ccccn1)c1cc(-c2ccccc2Cl)on1,38.8% (active)
16,Cc1c(NC(=O)c2coc(=O)c(Br)c2)c(=O)n(-c2ccccc2)n1C,10.1% (inactive)
17,O=S(=O)(NCCc1ccc(Cl)cc1)c1cccs1,7.85% (inactive)
18,CC(=O)c1cccc(NC(=O)CN2C(=O)c3cccnc3Oc3ccc(Cl)cc32)c1,8.12% (inactive)
19,CO/N=C/CC(=O)c1ccc(OC)cc1,49.2% (active)
20,N/C(=N\OC(=O)COc1ccc([N+](=O)[O-])cc1)c1ccc(Br)cc1,6.76% (inactive)
21,COC(=O)Cn1cc(C(=O)c2cccs2)c2ccccc21,-0.264% (inactive)
22,O=C(NCc1cccnc1)Nc1ccccc1F,6.78% (inactive)
23,COc1cccc(C(=O)NNC(=O)c2cccc(F)c2)c1,26.6% (active)
